High-throughput results deposited in PubChem BioAssay by NMMLSC.
Compounds with a hit are over-represented: about 1.2% of the library has one in this group of screens.
GSH bead fluor = GSH bead compound fluorescence profile; GSH beads flow cytometry, compound fluorescence 488/530 nm; hits give high values; fluorescence (KMESF) at 10 µM; actives 0.25% (n = 190,000); AID 1776; in the data active = fluorescence above about 89;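 also: glutathione beads carrying GST-tagged Bcl family fusion proteins plus one bare bead set; values are compound well signal with DMSO vehicle wells as background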
RGS7-Gao = modulates binding of RGS7 to human Galphao; binding response (% of control), % at 10 µM; Multiplexed bead flow cytometry; actives lie on both sides; actives 0.35% (n = 220,000); P09471; in the data active = binding response below about 49% or above about 150%; inconclusive = no clear call, values can overlap the other calls; inactive = in between;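 also: fluorescent Galphao held in activated GDP-AlF4 state binding bead-coupled RGS7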
Target sequence (P09471 whole entry, looked up): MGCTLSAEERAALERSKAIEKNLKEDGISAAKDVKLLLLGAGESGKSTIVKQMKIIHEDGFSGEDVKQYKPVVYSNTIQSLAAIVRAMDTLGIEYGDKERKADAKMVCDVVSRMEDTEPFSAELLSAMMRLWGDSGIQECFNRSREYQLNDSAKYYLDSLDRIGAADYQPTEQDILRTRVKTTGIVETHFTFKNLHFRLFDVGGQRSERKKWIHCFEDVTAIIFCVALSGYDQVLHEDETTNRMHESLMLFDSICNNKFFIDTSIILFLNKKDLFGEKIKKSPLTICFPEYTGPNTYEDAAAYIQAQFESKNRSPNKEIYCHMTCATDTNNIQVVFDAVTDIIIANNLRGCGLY
RGS16-Gao HTS = regulators of human RGS16-Galphao interaction | AID 1441 | actives 0.38% (n = 220,000) | bead-based flow cytometry RGS16-Galphao binding, fluorescence; actives lie on both sides | O15492+P09471 | binding response (% of control), % at 10 µM;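 also: Galphao activated by GDP with aluminum fluoride before binding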
RGS4-Gao reg = modulates binding of RGS4 to human Galphao; P09471; Multiplexed bead flow cytometry; actives lie on both sides; binding response (% of control), % at 10 µM; actives 0.33% (n = 220,000); AID 1415; in the data active = binding response below about 49% or above about 150%; inactive = in between;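 also: fluorescent Galphao activated with aluminum fluoride binding bead-coupled RGS4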
Avidin bead fluor = avidin bead compound fluorescence profile; actives 0.38% (n = 220,000); AID 1775; Avidin beads, compound fluorescence 488/530 nm, flow cytometry; hits give high values; fluorescence (KMESF) at 10 µM; in the data active = fluorescence above about 47
RGS8-Gao reg = regulators of human RGS8-Galphao interaction; P09471; multiplexed bead flow cytometry, RGS8-Galphao binding; actives lie on both sides; response (percent of control binding), % at 10 µM; actives 0.34% (n = 220,000); AID 1423; in the data active = response below about 60% or above about 140%; inactive = in between;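 also: Galphao activated as the GDP aluminium fluoride complex binding bead-coupled RGS8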
RGS-Gao = RGS4-Galphao interaction regulator (human) | shares compounds with RGS16-Gao HTS | multiplexed bead flow cytometry, RGS–Galpha-o binding | RGS4–Galpha-o binding response, % at 10 µM | actives 99% (n = 1,600) | AID 1504;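 also: fluorescently labeled Galpha-o bound to GDP with aluminium fluoride binding biotinylated RGS beads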
Target sequence (P09471 whole entry, looked up): as above
Target sequence (P49798 whole entry, looked up): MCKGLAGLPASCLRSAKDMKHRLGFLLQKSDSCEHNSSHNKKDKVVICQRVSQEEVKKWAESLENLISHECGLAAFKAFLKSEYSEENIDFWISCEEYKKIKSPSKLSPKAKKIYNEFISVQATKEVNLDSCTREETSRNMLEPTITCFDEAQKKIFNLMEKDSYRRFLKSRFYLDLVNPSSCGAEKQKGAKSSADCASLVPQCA
Avidin counter = interferes with biotinylated probe binding to avidin beads. shares compounds with RGS16-Gao HTS. streptavidin beads, fluorescein-biotin binding, flow cytometry. inhibition, % at 10 µM. 1,700 tested, under 10 active. AID 1783;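 active = inhibition above 50%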;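 also: median green fluorescence of gated singlet beads compared with DMSO control wells; 0% = DMSO wells and 100% = complete loss of bead fluorescence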
RGS8-Gao single = confirmation of regulators of human RGS8-Galphao interaction; shares compounds with RGS16-Gao HTS; bead-based flow cytometry RGS8-Galphao binding, fluorescence; actives lie on both sides; binding response (% of control), % at 10 µM; actives 3% (n = 1,700); AID 1836; in the data active = binding response below about 72% or above about 130%; inactive = in between;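 also: Galphao activated as GDP AlF4 complex before binding bead RGS8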
RGS7-Gao confirm = confirmation of regulators of human RGS7-Galphao interaction. actives 7.8% (n = 1,700). shares compounds with RGS16-Gao HTS. bead-based flow cytometry RGS7-Galphao binding; actives lie on both sides. response (percent of control binding), % at 10 µM; in the data active = response below about 75% or above about 130%; inactive = in between;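 also: fluorescent Galphao activated with GDP and aluminum fluoride binding bead-coupled RGS7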
RGS16-Gao conf = confirmation of regulators of human RGS16-Galphao interaction | shares compounds with RGS16-Gao HTS | bead-based flow cytometry, RGS16-Galphao binding; actives lie on both sides | response (% of control binding), % at 10 µM | actives 4% (n = 1,700); in the data active = response below about 74% or above about 130%; inactive = in between;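 also: Galphao activated as the GDP aluminium fluoride complex binding bead-coupled RGS16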
RGS4-Gao single = confirmation of regulators of human RGS4-Galphao interaction; RGS4-Galphao binding, multiplexed bead flow cytometry; actives lie on both sides; binding response (% of control), % at 10 µM; actives 4% (n = 1,700); shares compounds with RGS16-Gao HTS; in the data active = binding response below about 74% or above about 130%; inactive = in between
RGS19-Gao conf = RGS19-Galphao interaction regulation, single point confirmation. AID 1841. response (percent of control binding), % at 10 µM. bead-based flow cytometry RGS19-Galphao binding; actives lie on both sides. shares compounds with RGS16-Gao HTS. actives 5% (n = 1,700); in the data active = response below about 50% or above about 160%; inactive = in between;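 also: 100% = no compound control and 0% = blank background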
An asterisk follows results filed as active; i = inactive; ? = inconclusive; nt = no result shown; + = active, no number; [ ] = another dose, or the depositor's remark. Unless noted, no rule for the calls is given here.

SMILES	GSH bead fluor	RGS7-Gao	RGS16-Gao HTS	RGS4-Gao reg	Avidin bead fluor	RGS8-Gao reg	Avidin counter	RGS8-Gao single	RGS7-Gao confirm	RGS16-Gao conf	RGS4-Gao single	RGS19-Gao conf	others
Cc1ccc(C(=O)NC(O)C(Cl)Cl)cc1 (stereo not given)	19	113	175*[activator]	161*[activator]	2	104	2	103	103	102	102	107
O=C(NNC(=O)C1CC2CCC1C2)c1sc2ccccc2c1Cl (stereo not given)	17	166*[activator]	103	109	94*	101	-2	101	102	104	103	106	RGS-Gao=109*
C=C(C)CNC(=S)NNC(=O)c1ccco1	48	102	102	101	37	102	nt	nt	nt	nt	nt	nt
COc1ccc2c(c1OC)C(=O)N1N=C(c3ccc(F)cc3)CC21 (stereo not given)	17	99	98	97	10	101	nt	nt	nt	nt	nt	nt
C=CCc1cccc(/C=N/NC(=O)c2ccccc2OC)c1O	11	97	96	96	5	98	nt	nt	nt	nt	nt	nt
Clc1ccc(-c2csc3ncnc(Cl)c23)cc1	15	103	104	105	16	102	nt	nt	nt	nt	nt	nt
Cc1ccc(NC(=O)CSCC#N)cc1	5	91	93	90	8	93	nt	nt	nt	nt	nt	nt
Cc1ccc(-c2csc3nnc(SCC(=O)Nc4nsc(-c5ccccc5)n4)n23)cc1	34	nt	nt	nt	nt	nt	0	100	99	99	101	95
COC(=O)c1c(C)nc(C)c(C(=O)OC)c1-c1cccs1	31	101	93	94	18	91	nt	nt	nt	nt	nt	nt
N#C/C(=C\c1sc(N2CCOCC2)nc1-c1ccccc1)C(=O)Nc1cccc2ccccc12	12	417*[activator]	105	141	312*	90	nt	nt	nt	nt	nt	nt	RGS-Gao=141*
O=C(NCC(=O)N(CC1CCCO1)C(C(=O)NC1CCCCC1)c1cccnc1)c1cccs1 (stereo not given)	8	100	98	100	25	99	nt	nt	nt	nt	nt	nt
CCN1CCN(C(=O)Cn2nc(-c3ccc(Cl)cc3)ccc2=O)CC1	25	171*[activator]	100	105	40	101	2	104	105	106	104	88	RGS-Gao=105*
CCCC(=O)NCCCCNC(=O)CCC	36	99	74	100	9	96	nt	nt	nt	nt	nt	nt
CCN(C(=O)c1ccc(NC(C)=O)cc1)c1ccccc1	15	88	-20*	78	10	71	1	98	97	97	99	100	RGS-Gao=78*
C=CCOc1ccc(/C(O)=C2/C(=O)C(=O)N(CCCN3CCOCC3)C2c2ccc(OC)cc2)cc1 (stereo not given)	27	104	109	106	33	107	nt	nt	nt	nt	nt	nt
CCOC(=O)/C=C1\SCC(=O)N1CC(=O)Nc1ccc(OC)c(OC)c1	38	95	100	98	8	96	nt	nt	nt	nt	nt	nt
COCCN1C(=O)c2ccccc2C(C(=O)NCCN(C)C)C1c1ccc(F)cc1 (stereo not given)	24	93	96	91	32	96	nt	nt	nt	nt	nt	nt
CCC(Sc1ccc2nnc(-c3cccnc3)n2n1)C(=O)OC (stereo not given)	21	93	100	93	21	96	nt	nt	nt	nt	nt	nt
O=C(C(c1ccccc1)c1ccccc1)N1CCN(CCN2C(=O)c3cccc4cccc(c34)C2=O)CC1	9	nt	103	103	6	102	-1	100	96	103	97	127
Cn1ncc(Cl)c1C(=O)NC1C2CC3CC(C2)CC1C3 (stereo not given)	11	98	108	97	20	101	nt	nt	nt	nt	nt	nt
CCO[C@@H]1OC(C(=O)N2CCN(Cc3ccc4c(c3)OCO4)CC2)=C[C@H](c2csc3ccccc23)[C@H]1CCCO	17	100	101	104	7	101	nt	nt	nt	nt	nt	nt
CCCC(=O)Nc1nnc(CCN2CCCCC2)s1	17	105	108	104	10	102	nt	nt	nt	nt	nt	nt
CN1C(=O)C(O)(CC(=O)c2ccccc2O)c2cc(Br)ccc21 (stereo not given)	26	112	252	117	6	148*[activator]	-2	107	105	109	105	105	RGS-Gao=117*
NNc1ncnc2scc(-c3ccc(Cl)cc3)c12	9	140	146	138	2	149*[activator]	0	100	93	101	97	77	RGS-Gao=138*
Cc1ccc(NC(=O)CSc2nc(C)c(Cc3ccccc3)c(=O)[nH]2)cc1	16	22*	15*	29*	1	17*	0	99	102	102	102	104
SMILES	GSH bead fluor	RGS7-Gao	RGS16-Gao HTS	RGS4-Gao reg	Avidin bead fluor	RGS8-Gao reg	Avidin counter	RGS8-Gao single	RGS7-Gao confirm	RGS16-Gao conf	RGS4-Gao single	RGS19-Gao conf	others
N#C/C(=C\c1ccc(Cl)cc1)c1nc2ncccc2[nH]1	15	84	-40*	89	10	71	nt	nt	nt	nt	nt	nt	RGS-Gao=89*
COc1ccc(C(=O)Nc2ccc(-c3cn4ccsc4n3)cc2)cc1S(=O)(=O)N1CCOCC1	4	-7.2*	-56*	-46*	nt	17*	-1	98	93	99	98	98
O=C(OCc1cccc2ccccc12)c1ccc2c(=O)[nH]c(CN3CCOCC3)nc2c1	32	-54*	-114*	-138*	-6	-2.4*	2	98	98	101	101	96
CCc1ccc(S(=O)(=O)/N=C2\C=CC(=O)c3ccccc32)cc1	10	89	78	93	11	87	nt	nt	nt	nt	nt	nt
O=C(CCN1C(=O)c2cccc3cccc(c23)C1=O)NCc1cccnc1	26	?	106	107	10	105	nt	nt	nt	nt	nt	nt
CCSc1nnc(NC(=O)C(C)(C(F)(F)F)C(F)(F)F)s1	47	109	288*[activator]	112	4	119	0	101	94	97	96	65	RGS-Gao=112*
COc1ccc(NC(=O)COC(C)=O)cc1Cl	10	103	100	104	3	102	nt	nt	nt	nt	nt	nt
COc1ccc(/C=C/C(=O)NC(=S)Nc2ccc(S(=O)(=O)Nc3nccnc3OC)cc2)cc1	11	98	100	101	10	100	nt	nt	nt	nt	nt	nt
